DT40 TDP1 no CPT: qHTS for Inhibitors of human tyrosyl-DNA phosphodiesterase 1 (TDP1): qHTS in cells in absence of CPT; DT40 Tdp1-/- hTDP1 cells, no CPT, ATP luminescence, 48 h; Potency, µM (titrated, usually from 46.2 µM), hits mostly inhibitors; hit rate 15% among 420,000; also: nearly all actives have a fitted effect of over 55% in size
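Seeded 400 DT40-hTDP1 cells/well (vehicle DMSO, no 20 nM CPT); pinned compounds; ≥48 hr at 37 °C; CellTiter-Glo luminescence as viability measure.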
ELG1 DNA repair: qHTS screen for small molecules that inhibit ELG1-dependent DNA repair in human embryonic kidney (HEK293T) cells expressing luciferase-tagged ELG1; HEK293T ELG1-luciferase reporter, luminescence, 16 h; DNA damage induced by 5-fluorouridine; Potency, µM (doses to about 46.1 µM), hits mostly inhibitors; hit rate 2.3% among 330,000; AID 504467, 2011; also: nearly all actives have a fitted effect of over 55% in size
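Reporter activity after DNA damage by 5-fluorouridine is monitored. Compound-treated cells incubate 16 hr at 37 °C, then ONE-Glo is added for 30 min before luminescence reading.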
RORgamma inh: qHTS for inhibitors of ROR gamma transcriptional activity; Drosophila S2 Gal4-RORgamma UAS-luciferase reporter, 20 h; Nuclear receptor ROR-gamma (Mus musculus), P51450; Potency, µM (titrated, usually from 53.6 µM), hits mostly inhibitors; hit rate 5.4% among 310,000; also: nearly all actives have a fitted effect of over 60% in size
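Read-out: Photinus luciferase luminescence; inhibitors lower reporter signal. Insect Schneider cells with Gal4-ROR gamma fusion under metallothionein promoter, UAS reporter; 700 uM final copper sulfate induction, 20 hr, ambient temperature.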
TDP1 cell CPT: qHTS for Inhibitors of human tyrosyl-DNA phosphodiesterase 1 (TDP1): qHTS in cells in presence of CPT | chicken DT40 Tdp1-/-;hTDP1 cells + 20 nM CPT, ATP luminescence, 48 h | Potency, µM (titrated, usually from 46.2 µM), most hits filed as inhibitors | hit rate 12% among 420,000; also: nearly all actives have a fitted effect of over 55% in size
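Cell growth measured by CellTiter-Glo luminescence after a minimum 48 h, 37 C compound exposure with 20 nM CPT in Tdp1-knockout DT40 cells stably expressing hTDP1, seeded 400/well; qHTS titration format.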
12-LOX inh: Primary qHTS assay for inhibitors of human arachidonate 12S-lipoxygenase (ALOX12): Round 2; Polyunsaturated fatty acid lipoxygenase ALOX12 (Homo sapiens), P18054; purified 12hLO, xylenol orange hydroperoxide absorbance; Potency, µM (doses to about 108 µM), most hits filed as inhibitors; hit rate 1.1% among 580,000; AID 1671190, 2021
Target sequence (P18054 whole entry, looked up): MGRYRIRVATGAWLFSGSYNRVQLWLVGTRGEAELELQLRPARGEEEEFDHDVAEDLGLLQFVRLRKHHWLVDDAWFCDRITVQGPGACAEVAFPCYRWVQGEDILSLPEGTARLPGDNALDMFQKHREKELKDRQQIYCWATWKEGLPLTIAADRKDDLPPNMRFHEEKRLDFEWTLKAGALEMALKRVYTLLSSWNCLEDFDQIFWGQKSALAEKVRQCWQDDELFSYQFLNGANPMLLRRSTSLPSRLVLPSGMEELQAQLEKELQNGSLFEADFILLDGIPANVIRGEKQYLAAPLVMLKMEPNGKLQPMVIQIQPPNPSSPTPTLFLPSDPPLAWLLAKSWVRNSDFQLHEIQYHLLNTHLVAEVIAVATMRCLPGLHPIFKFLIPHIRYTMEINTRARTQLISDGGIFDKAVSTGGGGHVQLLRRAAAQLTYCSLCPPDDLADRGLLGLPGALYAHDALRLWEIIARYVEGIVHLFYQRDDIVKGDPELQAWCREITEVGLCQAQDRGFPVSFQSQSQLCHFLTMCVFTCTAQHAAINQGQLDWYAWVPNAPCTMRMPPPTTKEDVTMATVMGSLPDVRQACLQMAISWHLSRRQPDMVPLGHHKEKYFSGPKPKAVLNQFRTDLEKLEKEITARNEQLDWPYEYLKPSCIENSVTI
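Purified human 12hLO (150 nM final) in 25 mM Hepes, 0.01% Triton X-100, pH 7.0 was preincubated 15 min at room temperature with compound. Then 40 uM arachidonic acid was added, 30 min. Hydroperoxide was read by Fe-XO absorbance ratio 573/405 nm.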
Gal4-VP16 FLuc: VP16 counterscreen qHTS for inhibitors of ROR gamma transcriptional activity; Drosophila S2 Gal4-VP16 UAS-luciferase, luminescence, 20 h; Potency, µM (titrated, usually from 53.6 µM), usual class: inhibitors; hit rate 3.5% among 310,000; AID 2546, 2010;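 also: Gal4-VP16 expression switched on by copper sulfate through the metallothionein promoter; nearly all actives have a fitted effect of over 50% in size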
Large screens that a line does not name were inactive. Sampled rows, rich in hits. Any-hit rate of the full collection: about 15%. Calls follow the shape of the dose curve; as a rule, active = well fitted curve in the direction sought with a large enough effect; inconclusive = small, poorly fitted or top-dose-only effect, or another doubt; inactive = no such curve, though single readings can be large; an effect the other way counts as inactive or inconclusive.

COc1ccc2c(c1)c(C(O)CN1CCN(Cc3ccc4c(c3)OCO4)CC1)c(C)n2C (configuration not stated)	DT40 TDP1 no CPT 23µM, TDP1 cell CPT inconclusive
Nc1nc2c(s1)CCc1c-2cnn1-c1ccccc1	DT40 TDP1 no CPT 13µM, ELG1 DNA repair inconclusive, TDP1 cell CPT 15µM (no result: 12-LOX inh)
CCCCc1nn(CC(=O)N(C)Cc2ccc(C)o2)c(=O)n1CC	none (no result: DT40 TDP1 no CPT, ELG1 DNA repair, RORgamma inh, TDP1 cell CPT, Gal4-VP16 FLuc)
Nc1nnnn1CC(=O)NCc1cccnc1Oc1ccc(F)cc1F	none (no result: DT40 TDP1 no CPT, ELG1 DNA repair, RORgamma inh, TDP1 cell CPT, Gal4-VP16 FLuc)
CC1(C)Oc2ccc(/C=C/C(=O)N3CCOCC3)c(O)c2C(N2CCOCC2)C1O (configuration not stated)	ELG1 DNA repair inconclusive (no result: DT40 TDP1 no CPT, TDP1 cell CPT, 12-LOX inh)
N#Cc1cccc(-c2ccc3ncnc(N4CCNCC4)c3c2)c1	DT40 TDP1 no CPT inconclusive (no result: ELG1 DNA repair)
O=C(NC1CC1)c1cc(=O)c2cc(Cl)ccc2o1	none (no result: DT40 TDP1 no CPT, ELG1 DNA repair, RORgamma inh, TDP1 cell CPT, Gal4-VP16 FLuc)
CCCCn1nc(NC(=O)CCC)c2cc3cc(OC)ccc3nc21	DT40 TDP1 no CPT inconclusive
COc1cccc(CNC(=O)Cn2ncc3c4ccccc4n(Cc4ccccc4)c3c2=O)c1	12-LOX inh inconclusive (no result: ELG1 DNA repair, RORgamma inh, Gal4-VP16 FLuc)
Cc1ccc(-c2cnn(-c3ccccc3)c2N)cc1	ELG1 DNA repair inconclusive, RORgamma inh inconclusive, TDP1 cell CPT inconclusive, Gal4-VP16 FLuc inconclusive
COc1ccc(C2c3c(-c4ccccc4O)n[nH]c3C(=O)N2CCCO)cc1OC (configuration not stated)	none (no result: DT40 TDP1 no CPT, ELG1 DNA repair, RORgamma inh, TDP1 cell CPT, Gal4-VP16 FLuc)
Cc1ccc2cc3cc(C(=O)NC4CC4)oc3nc2c1	DT40 TDP1 no CPT inconclusive, ELG1 DNA repair inconclusive
O=C(NCCn1cnc2ccccc21)C1CC(=O)N(c2n[nH]c3ccccc23)C1 (configuration not stated)	none (no result: DT40 TDP1 no CPT, ELG1 DNA repair, RORgamma inh, TDP1 cell CPT, Gal4-VP16 FLuc)
CC(C)C1C(=O)N(Cc2cn(CCC3OCCCO3)nn2)CCS(=O)(=O)N1Cc1ccc(-c2ccc(F)nc2)cc1 (configuration not stated)	DT40 TDP1 no CPT 16µM, TDP1 cell CPT inconclusive (no result: ELG1 DNA repair, RORgamma inh, Gal4-VP16 FLuc)
O=C(NC(=S)NCCc1ccc(Cl)cc1)c1ccco1	RORgamma inh 8.9µM, 12-LOX inh inconclusive, Gal4-VP16 FLuc inconclusive
Cc1cccc2cc(CN(CC3CCCO3)C(c3nnnn3Cc3ccco3)C(C)C)c(=O)[nH]c12 (configuration not stated)	DT40 TDP1 no CPT 15µM, ELG1 DNA repair inconclusive, RORgamma inh inconclusive, TDP1 cell CPT 16µM, 12-LOX inh inconclusive
O=c1[nH]c2cc3c(cc2cc1C(c1nnnn1Cc1ccccc1)N1CCN2CCCC2C1)OCCO3 (configuration not stated)	DT40 TDP1 no CPT 18µM, TDP1 cell CPT inconclusive
CCCCn1c(CNC(=O)C23CC4CC(CC(C4)C2)C3)nnc1SC(C)CC (configuration not stated)	DT40 TDP1 no CPT 20.6µM, RORgamma inh inconclusive, TDP1 cell CPT 23.1µM, 12-LOX inh inconclusive, Gal4-VP16 FLuc inconclusive
CN1CC(=O)NC1=NC(=O)C12CC3CC(CC(C3)C1)C2	DT40 TDP1 no CPT 18µM, RORgamma inh 2.2µM, TDP1 cell CPT inconclusive, Gal4-VP16 FLuc 4µM
Cc1oc(-c2cccc(Cl)c2)nc1CN1CCC(C(=O)NCc2cccnc2)CC1	TDP1 cell CPT inconclusive
CCc1cccc(NC(=O)CSc2ncc3c(n2)-c2ccc(Cl)cc2N(Cc2ccccc2)S3(=O)=O)c1	DT40 TDP1 no CPT 16.4µM, TDP1 cell CPT 18.4µM (no result: ELG1 DNA repair, RORgamma inh, Gal4-VP16 FLuc)
COCCNc1c(-c2noc(C)c2C(=O)Nc2ccc(OC)nc2)cnn1C	none (no result: DT40 TDP1 no CPT, ELG1 DNA repair, RORgamma inh, TDP1 cell CPT, Gal4-VP16 FLuc)
COCCN1C(=O)c2ccccc2C(C(=O)Nc2ccccc2)C12CCCC2 (configuration not stated)	none (no result: DT40 TDP1 no CPT, ELG1 DNA repair, RORgamma inh, TDP1 cell CPT, Gal4-VP16 FLuc)
CCOC(=O)c1cc(NC(=O)c2cccc(-c3cc4ccccc4oc3=O)c2)ccc1N1CCOCC1	12-LOX inh 8.91µM (no result: DT40 TDP1 no CPT, ELG1 DNA repair, RORgamma inh, TDP1 cell CPT, Gal4-VP16 FLuc)
CC(=O)Nc1nn(C)c2nc3cc(C)ccc3cc12	DT40 TDP1 no CPT inconclusive, TDP1 cell CPT inconclusive, 12-LOX inh inconclusive
COCCN1C(=O)c2cccn2CC1CNC(=O)CC(C)C (configuration not stated)	none (no result: DT40 TDP1 no CPT, ELG1 DNA repair, RORgamma inh, TDP1 cell CPT, Gal4-VP16 FLuc)
O=C(CSc1ncccc1-c1nc2ccccc2[nH]1)N1CCN(c2ccccc2F)CC1	DT40 TDP1 no CPT inconclusive, ELG1 DNA repair inconclusive, TDP1 cell CPT 16µM, 12-LOX inh inconclusive
CN(C)c1ccc(N=NS(=O)(=O)O)cc1	DT40 TDP1 no CPT 24.3µM, TDP1 cell CPT 21.7µM, 12-LOX inh inconclusive (no result: ELG1 DNA repair)
CCn1nc(NC(=O)CC(C)C)c2cc3ccc(C)cc3nc21	DT40 TDP1 no CPT inconclusive, TDP1 cell CPT 29µM
O=c1[nH]c2cc3c(cc2cc1C(c1nnnn1Cc1ccccc1)N1CCCc2ccccc21)OCO3 (configuration not stated)	DT40 TDP1 no CPT 23µM, ELG1 DNA repair 0.65µM, TDP1 cell CPT 21µM
O=S(=O)(c1ccc2c(c1)CCCC2)N1CCCC(Cn2cnc3cccnc32)C1 (configuration not stated)	none (no result: DT40 TDP1 no CPT, ELG1 DNA repair, RORgamma inh, TDP1 cell CPT, Gal4-VP16 FLuc)
CC(C)c1ccc(CN(C)C(=O)c2ccc(S(=O)(=O)NCc3ccco3)cc2)cc1	DT40 TDP1 no CPT 21µM, TDP1 cell CPT 21µM (no result: RORgamma inh, Gal4-VP16 FLuc)
O=C(CN1C(=O)c2cccc3cccc(c23)C1=O)N1CCN(Cc2ccc3c(c2)OCO3)CC1	DT40 TDP1 no CPT 18µM, ELG1 DNA repair inconclusive, TDP1 cell CPT 21µM
COc1ccc(-c2nc(-c3ccc(F)cc3)cs2)cc1	none (no result: DT40 TDP1 no CPT, ELG1 DNA repair, RORgamma inh, TDP1 cell CPT, Gal4-VP16 FLuc)
O=C1CN(CC(=O)Nc2c(Cl)cccc2Cl)CCN1	none (no result: DT40 TDP1 no CPT, ELG1 DNA repair, RORgamma inh, TDP1 cell CPT, Gal4-VP16 FLuc)
CC1=C[C@@H](CNC(=O)CCC(=O)O)[C@H](C(C)C)C[C@H]1CC(=O)N1CCN(C)CC1	none (no result: DT40 TDP1 no CPT, ELG1 DNA repair, RORgamma inh, TDP1 cell CPT, Gal4-VP16 FLuc)
c1ccc2c(c1)ccn1c(Cc3ccsc3)c(C3CCCCC3)nc21	DT40 TDP1 no CPT 14.6µM, TDP1 cell CPT 18.4µM, 12-LOX inh inconclusive (no result: ELG1 DNA repair, RORgamma inh, Gal4-VP16 FLuc)
